Source: PubChem BioAssay
A selection: hits, their analogues and other compounds. The true share with any hit is near 7.3%.
KinaseGlo FLuc = Kinase-Glo luciferase inhibition (counter-screen). Q27757. Kinase-Glo luciferase, ATP luminescence, 8 min. Potency, µM (titrated, usually from 38.3 µM), for inactives: top-dose activity change, negative = inhibition, actives largely listed as inhibitors. 0.28% of 200,000 active. AID 1379; also: % is scaled to controls: 0 for no effect and ±100 for the full control effect; nearly all actives have a fitted effect of over 60% in size
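Substrate mix (final 50 mM imidazole pH 7.2, 50 mM KCl, 7 mM MgCl2, 10 uM ATP, 0.01% Tween 20, 0.05% BSA) plus pin-tool compound, then Kinase-Glo detection mix; 8 min ambient, luminescence read.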
Rab9 prom act = activators of Rab9 promoter. 2.8% of 320,000 active. Huh7 Rab9 promoter-luciferase reporter, luminescence, 24 h. Potency, µM (top dose mostly 9.22 µM), inactives show at the highest dose activation, negative = inhibition, most hits filed as activators; also: % of control where 0% means no effect; nearly all actives have a fitted effect of over 60% in size
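Promoter activation is measured as luciferase luminescence in Huh7 cells stably transfected with a Rab9 promoter–luciferase construct, following 24 h compound exposure at 37 °C and 10 min reagent incubation at ambient temperature.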
ELG1 genotox = induces genotoxicity in HEK293T cells with luciferase-tagged ELG1; HEK293T ELG1-luciferase reporter, luminescence, 16 h; Potency, µM (top dose mostly 46 µM), inactives show at the top dose activity change, positive = activation, hits mostly activators; 1.3% of 330,000 active; also: % of control where 0% means no effect; nearly all actives have a fitted effect of over 60% in size
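Quantitative HTS format in 1536-well plates. HEK293T ELG1-luciferase reporter cells receive test compound and are incubated 16 hr at 37 °C, 5% CO2; ONE-Glo added, 30 min room temperature, then luminescence read.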
FLuc modulator = counter-screen for miR-21 project: firefly luciferase inhibitors or activators | P08659 | purified FLuc, Km substrates, luminescence inhibition | Potency, µM (doses to about 57.5 µM), without a hit: top-dose activity change, negative = inhibition, usual class: inhibitors | 6.9% of 360,000 active | AID 588342;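 also: plate controls were vehicle for no effect and reference inhibitor for full effect; nearly all actives have a fitted effect of over 55% in size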
Target sequence (P08659 whole entry, looked up): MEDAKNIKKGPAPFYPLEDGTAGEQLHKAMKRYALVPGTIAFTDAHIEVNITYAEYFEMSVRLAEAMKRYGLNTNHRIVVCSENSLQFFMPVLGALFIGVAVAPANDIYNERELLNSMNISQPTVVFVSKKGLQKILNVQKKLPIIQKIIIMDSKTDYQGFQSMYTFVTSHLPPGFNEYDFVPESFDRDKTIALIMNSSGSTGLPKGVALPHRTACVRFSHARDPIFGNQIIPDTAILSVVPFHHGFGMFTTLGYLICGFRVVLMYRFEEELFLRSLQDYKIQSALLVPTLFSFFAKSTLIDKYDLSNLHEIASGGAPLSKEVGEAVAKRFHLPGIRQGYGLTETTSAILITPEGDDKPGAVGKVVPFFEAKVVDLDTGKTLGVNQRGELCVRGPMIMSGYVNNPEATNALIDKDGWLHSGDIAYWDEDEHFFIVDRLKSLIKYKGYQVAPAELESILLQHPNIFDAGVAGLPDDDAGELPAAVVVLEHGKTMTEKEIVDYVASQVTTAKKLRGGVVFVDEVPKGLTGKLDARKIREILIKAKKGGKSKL
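Purified P. pyralis luciferase (10nM final) with 10uM D-luciferin and 10uM ATP (Km levels) in 50mM Tris acetate pH 7.5, 10mM Mg acetate, 0.01% Tween-20, 0.05% BSA; qHTS 6-point titration, ~60 µM downward; luminescence read.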
SMN2 splice up = SMN2 splice variant enhancement | HEK293 SMN2-luciferase splicing reporter, luminescence, 30-36 h | Potency, µM (top dose mostly 46.1 µM), without a hit: top-dose activity change, positive = activation, hits mostly activators | 2.8% of 210,000 active; also: % of control where 0% means no effect; nearly all actives have a fitted effect of over 55% in size
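HEK293 cells carry an SMN2 […]–luciferase reporter in which exon 7 inclusion puts luciferase in frame. Cells were plated 10-12 h before compound addition, then incubated 30-36 h at 37C. ONE-Glo luminescence was read; sodium butyrate at 4.5 mM final served as control.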
NPC1 prom act = activators of NPC1 promoter; Huh7 NPC1 promoter luciferase reporter, 24 h; AID 485313; 2.4% of 320,000 active; Potency, µM (titrated, usually from 9.22 µM), without a hit: at the highest dose activation, actives largely listed as activators; also: % of control where 0% means no effect; nearly all actives have a fitted effect of over 60% in size
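Luminescence from an NPC1 promoter-driven luciferase reporter in stably transfected Huh7 cells was measured after 24 h compound treatment at 37 °C, followed by 10 min ambient incubation with luciferase detection reagent.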
Starred values were filed as active, the others as inactive. Calls follow the shape of the dose curve; as a rule, active = well fitted curve in the direction sought with a large enough effect; inconclusive = small, poorly fitted or top-dose-only effect, or another doubt; inactive = no such curve, though single readings can be large; an effect the other way counts as inactive or inconclusive. Potency is read from the fitted curve at half-maximal effect.

For Cc1ccc(/C=C/c2nc3ccccc3n2S(=O)(=O)c2cccc(Cl)c2)cc1 the results were FLuc modulator 0.67µM*.
`O=C(Nc1ccc(Br)cc1)C1OCCc2ccccc21` (stereo not drawn) gave Rab9 prom act inconclusive, ELG1 genotox 2%, FLuc modulator 17µM* and NPC1 prom act 24%.
Screening Cc1ccnc(NC(=O)c2ccc(C(=O)c3ccccc3)cc2)c1 returned Rab9 prom act 2µM*, ELG1 genotox inconclusive, FLuc modulator 0.95µM* and NPC1 prom act 3.5µM*.
For Cn1cc(/C=C2\SC(=S)N(NC(=O)c3ccccc3)C2=O)c2ccccc21 the results were KinaseGlo FLuc -2%, Rab9 prom act 2%, ELG1 genotox 2%, FLuc modulator inconclusive, SMN2 splice up -1% and NPC1 prom act 8%.
For O=C(OCc1ccccc1)N1CCc2ccccc21 the results were Rab9 prom act 1.6µM*, ELG1 genotox 16µM*, FLuc modulator 2.7µM* and NPC1 prom act 0.63µM*.
For Cc1cc(C(=O)CN2C(=O)NC3(CCCc4sccc43)C2=O)c(C)n1-c1ccccc1 (stereo not drawn) the results were KinaseGlo FLuc -1%, Rab9 prom act 12%, ELG1 genotox -1%, FLuc modulator 17µM*, SMN2 splice up 10% and NPC1 prom act 9%.
Screening CCOc1ccc(N(CC)C(=O)c2cc3c(s2)-c2ccc(Cl)cc2SC3)cc1 returned FLuc modulator 4% and SMN2 splice up inconclusive.
`O=C(Nc1ccccn1)c1cc2cc([N+](=O)[O-])ccc2s1` gave KinaseGlo FLuc -1%, Rab9 prom act 1.4µM*, ELG1 genotox inconclusive, FLuc modulator inconclusive, SMN2 splice up inconclusive and NPC1 prom act 2µM*.
Screening CCOC(=O)N1CCN(C(=O)c2ccc3c(c2)N(Cc2ccccc2F)C(=O)c2ccccc2S3(=O)=O)CC1 returned FLuc modulator 0% and SMN2 splice up -2%.
Screening CCN(CC)C(=O)c1cc(-c2ccc(Cl)cc2)on1 returned FLuc modulator 13µM* and SMN2 splice up 10µM*.
O=C(CSc1nccn1Cc1ccc(F)cc1)NCc1ccc(F)cc1 was read as FLuc modulator -9%.
For COc1cccc(CNC(=O)c2oc3ccc4c(c3c2C)C(=O)CC(C)(C)O4)c1OC the results were FLuc modulator 3.4µM* and SMN2 splice up 6%.
Screening COc1cccc(-c2ncnn2-c2sc3c(c2C#N)CCCCC3)c1OC returned FLuc modulator 0.95µM* and SMN2 splice up 9%.
CC(/C=C1\SC(=Nc2cccnc2)NC1=O)=C\c1ccccc1 was read as Rab9 prom act -15%, ELG1 genotox -7%, FLuc modulator inconclusive and NPC1 prom act -26%.
For CSc1ccc(/C=N/Nc2cccc(C(=O)O)c2)cc1 the results were KinaseGlo FLuc -2%, Rab9 prom act 0.089µM*, ELG1 genotox 0.073µM*, FLuc modulator 0.076µM*, SMN2 splice up 0.25µM* and NPC1 prom act inconclusive.
For CCOc1ccc(-c2ncnn2-c2sc3c(c2C#N)CCCCC3)cc1 the results were FLuc modulator inconclusive and SMN2 splice up -16%.
Screening COc1cc(/C=N/NC(N)=O)ccc1OC(=O)c1cccs1 returned KinaseGlo FLuc 2%, Rab9 prom act -7%, ELG1 genotox 3%, FLuc modulator -8%, SMN2 splice up 6% and NPC1 prom act 0%.
O=C(Nc1ccc(N2CCCC2)cc1)c1ccccc1F was read as KinaseGlo FLuc -20%, Rab9 prom act 0.5µM*, ELG1 genotox inconclusive, FLuc modulator 2.1µM*, SMN2 splice up 2.8µM* and NPC1 prom act 0.5µM*.
CCOc1ccc(NC(=O)Cn2ccn(-c3ccc(F)c(F)c3)c(=O)c2=O)cc1 was read as FLuc modulator -2%.
`Brc1ccc(-c2ncc3ccccn23)cc1` gave Rab9 prom act 3.2µM*, ELG1 genotox inconclusive, FLuc modulator 13µM* and NPC1 prom act 3.2µM*.
